This is a sample that favours compounds with a hit; in the whole collection about 1.4% have one here.
C2C12 statin – protects C2C12 myotubes from simvastatin toxicity | ATP luminescence, 48 h; scaled: DMSO 0, geranylgeraniol control 100 | rescue of ATP level, % at 7.49 µM | hit rate 0.78% among 330,000;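 active = mean ATP rescue above about 67%, or every replicate alone reaching that limit, limit read from the data, passing the limit was not always enough; inconclusive = no clear call, values can overlap the other calls; inactive = mean under the limit and some replicate under it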;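 note: myotubes were challenged with 10 µM simvastatin during compound exposure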
ARNT TACC3 PPI – disruptors of human ARNT/TACC3 interaction. AlphaScreen His-ARNT PAS-B/GST-TACC3 binding, luminescence; TACC3 fragment carries E629A point mutation. Q9Y6A5. hit rate 0.66% among 390,000. inhibition, % at 9.99 µM;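 active = mean inhibition of replicates at least 50% and at least half of replicates each reaching 50%; inconclusive = half or more replicates reach 50% but mean below 50%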
F508del corr – CFTR F508del correction in bronchial cells | activity (quench increase), % at 7.58 µM | AID 720511 | CFBE cells, YFP halide quenching; stimulated with forskolin plus potentiator P3; % fluorescence drop versus neutral controls | hit rate 0.36% among 350,000;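 active = mean added fluorescence quench of at least 8% versus neutral control, with both replicates also reaching 8%; inconclusive = only one of the mean or replicate conditions met; inactive = mean below 8% and not both replicates reaching 8%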;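 note: cells transiently co-express mutant CFTR-F508del with the halide-sensitive YFP; corrector assay measuring rescue of mutant channel to the surface after 24 h compound exposure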
PglD inh – blocks C. jejuni PglD acetyltransferase activity | purified PglD enzyme, DTNB colorimetric CoA detection | AID 602405 | inhibition, % at 12.5 µM | hit rate 0.098% among 360,000; in the data active = inhibition above about 16%, passing the limit was not always enough; inconclusive = no clear call, values can overlap the other calls
Of the large screens only hits and unclear results are named; the others gave an inactive call.

C[C@H](CO)N1C[C@H](C)[C@@H](CN(C)S(C)(=O)=O)Oc2ccc(NS(=O)(=O)c3ccc(Cl)cc3)cc2CC1=O	none
O=C(CCc1ccccc1)NCC(c1ccco1)N1CCc2ccccc21 (configuration not stated)	F508del corr 14.3
COc1cc2c(c(OC)c1OC)-c1ccc(N(C)CC(OC)OC)c(=O)cc1[C@@H](NC(C)=O)CC2	none (no result: C2C12 statin, ARNT TACC3 PPI, PglD inh)
O=C(NC[C@H]1[C@H](c2ccccc2)[C@H](CO)N1CC1CCCC1)c1ccccc1	none
COc1ccc(-c2nc3c(C(=O)NCCN(C)C)cccc3c3ccccc23)cc1	F508del corr 11 (no result: C2C12 statin, PglD inh)
O=C1/C(=C\c2ccc3c(c2)OCO3)CCC/C1=C/c1ccc2c(c1)OCO2	none (no result: C2C12 statin, F508del corr, PglD inh)
COc1ccc(C)cc1NC(=O)C(OC(=O)c1cnccn1)c1ccccc1 (configuration not stated)	none
COc1ccc2c(c1)C(O)C(CO)C(C(=O)O)C2 (configuration not stated)	F508del corr 10 (no result: C2C12 statin, PglD inh)
Cc1cc(C(=O)Nc2ccc3c(c2)C(=O)N(C)[C@@H]2CC[C@H](CC(=O)N[C@H](C)c4ccccc4)O[C@H]2CO3)no1	none
COc1cccc(CNS(=O)(=O)c2cc(CN3C(=O)c4cccnc4C3=O)ccc2OC)c1	ARNT TACC3 PPI 49.7
C=CCn1nc([N+](=O)[O-])nc1Sc1cccc2cccnc12	ARNT TACC3 PPI 73.7 (no result: C2C12 statin, F508del corr, PglD inh)
C=CCNC(=S)NNC(=O)c1cccn(Cc2cccc(Cl)c2)c1=O	none (no result: C2C12 statin, ARNT TACC3 PPI, F508del corr)
CC(C)Cn1c(SC(C)C(=O)Nc2ccc3c(c2)OCCO3)nc2ccccc2c1=O (configuration not stated)	none (no result: F508del corr)
CC(C)(C)OC(=O)N1CCC[C@H]1C(=O)N/N=C/c1cccc2cccnc12	ARNT TACC3 PPI 90.8 (no result: C2C12 statin, PglD inh)
N=C(N)SCc1ncccc1O	ARNT TACC3 PPI 50
COc1ccc2ccccc2c1/C=N/NC(=O)c1nnn(-c2nonc2N)c1C(C)C	none
O=C(COc1ccc(Cl)cc1)Nc1nnc(S(=O)(=O)N2CCCCCC2)s1	C2C12 statin 77
C[C@@H]1CCCCO[C@H](CN(C)S(C)(=O)=O)[C@H](C)CN([C@@H](C)CO)C(=O)c2cc(NS(C)(=O)=O)ccc2O1	none (no result: C2C12 statin)
COc1cccc2nc3c(C(=O)NCCN(C)C)cccc3cc12	none (no result: C2C12 statin, PglD inh)
Cc1ccc(-c2cc(C(F)F)n3ncc(C(=O)N4CCc5ccccc54)c3n2)cc1	none (no result: C2C12 statin, F508del corr, PglD inh)
CCOc1ccc(S(=O)(=O)N2CCCCC2)cc1NC(=O)c1ccccc1	F508del corr 12
COc1ccc(CCNC2CCN(C)CC2)cc1OC	C2C12 statin 111.6 (no result: F508del corr)
Cc1ccc(-c2csc3ncn(CC#N)c(=O)c23)cc1C	F508del corr 10
CN1c2ccc(C3=CCCCC3)cc2[C@H]2[C@H](CCN2C(=O)C2CCCCC2)[C@H]1CO	none (no result: C2C12 statin, ARNT TACC3 PPI, PglD inh)
COc1ccc(C2=Nn3c(nnc3-c3ccccn3)SC2)cc1	ARNT TACC3 PPI 82.4
O=c1c2[nH]c3ccccc3c2ncn1CCCn1ccnc1	none (no result: C2C12 statin, F508del corr)
CC(=O)NC(c1cc(F)c2cccnc2c1O)C1CC1 (configuration not stated)	ARNT TACC3 PPI 40
CCC(C)NC(=O)Cn1c(=O)n(CCCC(=O)NCc2ccccc2Cl)c(=O)c2ccccc21 (configuration not stated)	C2C12 statin 134 (no result: F508del corr)
C[C@H](CO)N1C[C@H](C)[C@H](CN(C)Cc2ccc(Cl)c(Cl)c2)Oc2ccc(NC(=O)Nc3ccc(C(F)(F)F)cc3)cc2CC1=O	none
Cc1ccc(C(=O)NC(=C(Cl)Cl)S(=O)(=O)c2ccccc2)cc1	none (no result: C2C12 statin, ARNT TACC3 PPI, PglD inh)
COC(=O)c1ccc2nc3c(cc2c1)[C@@H]1CCN2C(=O)CCC[C@H](C3)[C@H]12	none
COc1ccccc1N(C)S(=O)(=O)c1ccc(C(=O)Nc2nccs2)cc1	F508del corr 27
Cc1ccc(CN(C(=O)c2ccco2)C(C(=O)NC2CCCC2)c2ccc(N3CCOCC3)cc2)cc1 (configuration not stated)	C2C12 statin 119 (no result: F508del corr)
C[C@H](CO)N1C[C@H](C)[C@@H](CN(C)C)Oc2ccc(NC(=O)CCCN(C)C)cc2CC1=O	none
COc1ccc(C)cc1S(=O)(=O)N(CC(=O)NC1CCCC1)c1ccc(F)cc1	ARNT TACC3 PPI 46.4 (no result: C2C12 statin)
CC(=O)N1CCCCN2[C@@H](CO)[C@@H](c3ccc(Br)cc3)[C@@H]2C1	none
O=C1c2cccc3c([N+](=O)[O-])ccc(c23)C(=O)N1Cc1cccnc1	F508del corr 33 (no result: C2C12 statin, PglD inh)
O=C(N/N=C/c1ccc(O)c(O)c1O)/C(=C/c1ccc([N+](=O)[O-])cc1)NC(=O)c1ccccc1	ARNT TACC3 PPI 64 (no result: F508del corr)
CC=Cc1ccc2n(c1=O)C[C@@H]1[C@@H](CO)[C@H](C(=O)NCc3ccccc3)N(CC)[C@H]21 (mixture of isomers)	none (no result: C2C12 statin, ARNT TACC3 PPI, PglD inh)
COc1ccc(-c2ccc3c(c2)[C@@H]2[C@@H](CCN2C(=O)Nc2ccc(F)cc2)[C@H](CO)N3C)cc1	none (no result: C2C12 statin, ARNT TACC3 PPI, PglD inh)
CCc1ccccc1N(CC)C(=O)c1cn(CC)c(=O)c2cc(OC)c(OC)cc12	none (no result: F508del corr)
C[C@H]1CN([C@@H](C)CO)C(=O)c2cc(NC(=O)CCC(F)(F)F)ccc2O[C@H]1CN(C)Cc1ccc(C(=O)Nc2ccccc2N)cc1	none
CCOc1ccc(C(=O)NCC(=O)NNC(=O)c2cc(C)oc2C)cc1OCC	F508del corr 16.4 (no result: PglD inh)
S=C(Nc1ccc(Cl)c(Cl)c1)NC1CCCCC1	none (no result: PglD inh)
CC1CCCC(C)N1C(=O)Cn1cc(C#N)c2ccccc21 (configuration not stated)	none (no result: C2C12 statin, ARNT TACC3 PPI, PglD inh)
COc1cc2c(c(OC)c1OC)-c1ccc(OC)c(=O)cc1[C@@H](NC(C)=O)CC2	none
C[C@H](CO)N1C[C@H](C)[C@H](CN(C)C(=O)Nc2ccnc(N3CCOCC3)c2)OCc2ccccc2-c2ccccc2C1=O	ARNT TACC3 PPI 12
Nc1csnc1C(=O)O	ARNT TACC3 PPI 46 (no result: C2C12 statin, F508del corr)
O=C(CCc1ccccc1)NC(NC(=S)Nc1ccc(Br)cc1)C(Cl)(Cl)Cl (configuration not stated)	none
C[C@@H]1CN([C@H](C)CO)C(=O)CCCn2cc(nn2)CO[C@H]1CN(C)C(=O)Nc1ccc(N2CCN(C)CC2)cc1	none
COc1ccc(S(=O)(=O)N(C)C[C@H]2Oc3ncc(C#CC4(O)CCCC4)cc3C(=O)N([C@H](C)CO)C[C@@H]2C)cc1	ARNT TACC3 PPI 39
Cc1nc2ccccc2c(=O)n1NC(=O)C1CCCCC1	none (no result: F508del corr)
O=C(C[C@H]1CC[C@@H]2[C@H](COC[C@@H](O)CN2Cc2ccc(C(F)(F)F)cc2)O1)NCCc1ccccc1	none
O=C(C1CC1)N1CCC(C(O)(c2ccccc2)c2ccccc2)CC1	C2C12 statin 85 (no result: F508del corr)
CCOC(=O)c1c(C)oc2ccc(OCC(=O)C(C)(C)C)cc12	C2C12 statin 143.9 (no result: F508del corr)
C=CCn1c(COc2ccc(Cl)cc2)nnc1SCC(=O)c1c(N)n(C)c(=O)n(C)c1=O	C2C12 statin 101.4
CN1C(=O)c2cc(NC(=O)C3CCCCC3)ccc2OC[C@H]2O[C@H](CC(=O)NCC3CCCCC3)CC[C@@H]21	none (no result: C2C12 statin, ARNT TACC3 PPI, PglD inh)
CC(C)(C)OC(=O)NCCC(=O)N/N=C/c1cccc2cccnc12	ARNT TACC3 PPI 68.7
CCOc1ccc(-c2nnc3n2N=C(c2ccc(OC)cc2)CS3)cc1	none (no result: F508del corr)
C[C@@H]1CN([C@H](C)CO)C(=O)c2cccc(NC(=O)Nc3ccc(F)cc3)c2O[C@H]1CN(C)Cc1ccccc1	C2C12 statin 72.0
COc1cc2c(cc1OC)C(c1cc(OC)c(OC)c(OC)c1)NCC2 (configuration not stated)	C2C12 statin 113 (no result: F508del corr)

Compound activity (PubChem BioAssay)
